We go through twelve compounds from PubChem BioAssay (NCI).

Some test systems named below: NCI-H23 lung; NCI-H226 lung; NCI-H322M lung; HOP-62 NSCLC; NCI-H460 lung; HOP-92 NSCLC; NCI-H522 lung; A549/ATCC NSCLC; 786-0 renal; COLO 205 colon.
Holding throughout (assay): NCI-60 one-dose screen, 48 h (100 = growth as untreated, 0 = no growth, -100 = all killed)
Holding throughout (conditions): 10 µM unless noted

Several values for one entry are separate records, joined by “and”; a condition that tells them apart may be missing. Equal entries are not always repeated. About 83,000 compounds went through this panel and 20% of them were active in at least one assay; those are over-represented in the sample as a whole.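 Activity criterion: percent growth below 10, measured after cells in 96-well plates were exposed to a single compound concentration for 48 hours.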 Unmarked numbers belong to inactive results. Activity calls are given as the source filed them.

In the case of `[2H]C([2H])([2H])Oc1cccc(/C=C/C(=O)/C=C(/C=C/c2cccc(OC([2H])([2H])[2H])c2OC([2H])([2H])[2H])OB(F)F)c1OC([2H])([2H])[2H]`, the growth in the test with NCI-H23 lung was 69.9%; with NCI-H226 lung, 95.4%; with NCI-H322M lung it was 106%; in the test with HOP-62 NSCLC it was 99.5%; in the test on NCI-H460 lung it was 96.9%; in the test on HOP-92 NSCLC, 102%. Also, the growth in the test with NCI-H522 lung was 56.9%; in the test with A549/ATCC NSCLC, 93.4%; with 786-0 renal, 85.2%; in the test with COLO 205 colon, 55.2%.
For the compound `ON=C1CCCCCCCC1`, the growth in the test on NCI-H23 lung is 99.6% and 98%; with NCI-H226 lung, 105%; in the test on NCI-H322M lung, 96.4%; in the test with HOP-62 NSCLC it was 104%; with NCI-H460 lung it was 114% and 110%; with HOP-92 NSCLC it was 105% and 102%. Besides, the growth is 94.1% and 92.8% in the test with NCI-H522 lung; 103% and 110% in the test on A549/ATCC NSCLC; 116% and 95.6% in the test with 786-0 renal; 102% and 112% in the test on COLO 205 colon.
Regarding `N#CC1=C(N)Oc2c(sc3c(Br)cccc23)C1c1ccccn1` (stereo not given), the growth in the test on NCI-H23 lung was 53.3%; with NCI-H226 lung, 41.2%; in the test on NCI-H322M lung it was 51.1%; with HOP-62 NSCLC, 30.9%; with NCI-H460 lung, 20.4%; with HOP-92 NSCLC, 35.3%. For the same compound, the growth in the test on NCI-H522 lung was -14.1% (active); in the test on A549/ATCC NSCLC, 40.1%; in the test on 786-0 renal, 27.2%; in the test on COLO 205 colon, 6.4% (active).
In the case of `O=C(NCc1cccnc1)/C(=C\c1ccc(Br)cc1)S(=O)(=O)c1ccccc1`, the growth in the test with NCI-H23 lung is -43.7% (active); in the test with NCI-H226 lung, 7.52% (active); with NCI-H322M lung, 1.87% (active); with HOP-62 NSCLC it was -34.1% (active); in the test with NCI-H460 lung, -30.5% (active); in the test with HOP-92 NSCLC, -2.35% (active). Also, the growth in the test on NCI-H522 lung is -71.2% (active); in the test on A549/ATCC NSCLC it was -3.53% (active); in the test on 786-0 renal, -67.7% (active); in the test on COLO 205 colon, -84.2% (active).
As for `Cn1c(=O)c2c(nc(Nc3cc(=O)[nH]c(=O)[nH]3)n2Cc2ccccc2)n(C)c1=O`, the growth is 91.5% in the test on NCI-H23 lung; 86.6% with NCI-H226 lung; 97.9% in the test on NCI-H322M lung; 20.6% in the test on HOP-62 NSCLC; 2.91% (active) in the test on NCI-H460 lung; 80.5% in the test on HOP-92 NSCLC. Besides, the growth with NCI-H522 lung is 4.24% (active); in the test on A549/ATCC NSCLC, 12.3%; with 786-0 renal, 102%; in the test on COLO 205 colon, -2.38% (active).
With `CN(C)CCCn1c2nc(=O)[nH]c(=O)c-2nc2cc(Cl)c(Cl)cc21`, the growth in the test with NCI-H23 lung is 109%; in the test with NCI-H226 lung it was 105%; with NCI-H322M lung it was 69.1%; in the test on HOP-62 NSCLC it was 117%; in the test with NCI-H460 lung, 107%; in the test on HOP-92 NSCLC, 88.3%. Also, the growth with NCI-H522 lung is -23.7% (active); in the test on A549/ATCC NSCLC, 99%; in the test with 786-0 renal, 103%; in the test with COLO 205 colon, 4.28% (active).
Regarding `CN(C)C1CCN(C(=O)c2ccc(NC(=O)Nc3ccc(-c4nc(N5CCOCC5)c5cccn5n4)cc3)cc2)CC1`, the growth is 15.5% with NCI-H23 lung; -7.75% (active) in the test with NCI-H226 lung; -9.27% (active) in the test with NCI-H322M lung; -12.9% (active) in the test on HOP-62 NSCLC; 6.48% (active) with NCI-H460 lung; -31.2% (active) in the test with HOP-92 NSCLC. Further, the growth was 14.6% with NCI-H522 lung, 3.9% (active) in the test on A549/ATCC NSCLC, -18.6% (active) in the test on 786-0 renal and -3.31% (active) in the test on COLO 205 colon.
In the case of `O=C1c2cc3c(cc2-c2c1c1ccc(Cl)cc1c(=O)n2CCCn1ccnc1)OCO3`, the growth in the test on NCI-H23 lung was -38.2% (active); in the test with NCI-H226 lung, 1.03% (active); in the test on NCI-H322M lung it was 10.5%; with HOP-62 NSCLC, 5.44% (active); in the test on NCI-H460 lung it was 2.4% (active); in the test with HOP-92 NSCLC it was -2.88% (active). Besides, the growth in the test on NCI-H522 lung is -26.1% (active); in the test on A549/ATCC NSCLC, 19.6%; with 786-0 renal, -40.9% (active); in the test on COLO 205 colon, 14.5%.
For `O=C(O)c1ccccc1Cc1ccc(F)c2ccccc12`, the growth in the test on NCI-H23 lung is 97.5% and 105%; with NCI-H226 lung, 107%; in the test with NCI-H322M lung it was 109% and 112%; with HOP-62 NSCLC, 94.3% and 109%; in the test on NCI-H460 lung it was 109% and 99.2%; with HOP-92 NSCLC it was 74.6%. Also, the growth with NCI-H522 lung was 94.5% and 89.9%; in the test on A549/ATCC NSCLC it was 101% and 95.3%; in the test with 786-0 renal, 125% and 110%; in the test on COLO 205 colon, 101% and 121%.
For `CC(=O)N1N=C(c2ccc(Nc3nc(Nc4ccc(F)cc4)nc(Nc4ccc(F)cc4)n3)cc2)CC1c1ccccc1` (stereo not given), the growth in the test on NCI-H23 lung is 90%; with NCI-H226 lung it was 102%; in the test with NCI-H322M lung, 92.5%; with HOP-62 NSCLC, 85.9%; in the test with NCI-H460 lung, 92.3%; in the test on HOP-92 NSCLC, 58.3%. Also, the growth was 89.4% with NCI-H522 lung, 86.4% in the test on A549/ATCC NSCLC, 78.5% in the test with 786-0 renal and 68.5% in the test on COLO 205 colon.
Regarding `C=CCNC(=O)Cc1c(-c2ccc(OC)cc2)oc2c(OC)c3c(c(OC)c12)OCO3`, the growth with NCI-H23 lung is 96.2%; in the test with NCI-H226 lung, 101%; in the test on NCI-H322M lung, 97.9%; with HOP-62 NSCLC, 105%; in the test on NCI-H460 lung it was 102%; with HOP-92 NSCLC, 114%. Besides, the growth with NCI-H522 lung was 92.7%; with A549/ATCC NSCLC, 95.2%; in the test on 786-0 renal, 104%; in the test on COLO 205 colon it was 117%.
Regarding `C=C1C(=O)O[C@H]2[C@H]1CC/C(COC(=O)NCc1ccc(Cn3c(=O)sn(CCCI)c3=O)cc1)=C\CC[C@@]1(C)O[C@@H]21`, the growth is 72.1% in the test on NCI-H23 lung; 77.9% in the test on NCI-H226 lung; 97.5% in the test with NCI-H322M lung; 96% in the test on HOP-62 NSCLC; 102% in the test on NCI-H460 lung; -29.3% (active) in the test with HOP-92 NSCLC. Also, the growth was -68.2% (active) in the test with NCI-H522 lung, 95.5% with A549/ATCC NSCLC, 6.22% (active) with 786-0 renal and -45.8% (active) in the test on COLO 205 colon.
